In the supplement of paper PMC10849652:
The full data set covers some 7,900 targets. This sample favours those with a hit. About 0.6% of all pairs of compound and target were hits. Unmarked numbers belong to inactive results.

Key:
Assay in all cases: log2 fold change, soluble protein after heating vs DMSO (PISA); higher = thermal stabilisation; K562 cells, 10 uM, 30 min; active = over 0.2 and 3.5 SD of the protein, either way, in both replicates (recomputed)
[1] = compound: CC1=C(C=C(C=C1)NC(=O)C2=CC(=CC=C2)C(C)(C)C#N)NC3=CC4=C(C=C3)N=CN(C4=O)C
Outline: (§1)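 K562 cells (2×10^6 cells/mL) were treated with 10 μM compound for 30 min, and aliquots were heated for 3 min over 48°C-58°C. Pooled aliquots were extracted in PBS with 0.5% NP-40 at 4°C, and the supernatant after 21,000xg for 90 min was measured by TMTpro 16plex LC-MS/MS with channel sums equalised. Reported thermal stability, relative to control samples and from duplicates, is a log2 fold change.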

[2] = compound: CC1=C(C=C(C=C1)NC(=O)C2=CC(=CC=C2)N(C)C)NC(=O)C3=CC=C(C=C3)O
Outline: as §1

[3] = compound: CC1=CC=C(C=C1)SC2=C3C=C(SC3=CN=C2)C(=O)N
Outline: as §1

[4] = compound: CC1=NC(=CC=C1)C2=C(N=C(N2)C(C)(C)C)C3=CC4=NC=CN=C4C=C3
Outline: as §1

Nexturastat A = compound: CCCCN(Cc1ccc(C(=O)NO)cc1)C(=O)Nc1ccccc1 [Nexturastat A]
Outline: as §1

vemurafenib = compound: CCCS(=O)(=O)Nc1ccc(F)c(C(=O)c2c[nH]c3ncc(-c4ccc(Cl)cc4)cc23)c1F [vemurafenib]
Outline: as §1

[5] = compound: CCCS(=O)(=O)Nc1ccc(F)c(C(=O)c2c[nH]c3ncc(Cl)cc23)c1F
Outline: as §1

[6] = compound: CCCc1cc(C)[nH]c(=O)c1CNC(=O)c1cc(-c2ccnc(N3CCN(C)CC3)c2)cc2c1cnn2C(C)C
Outline: as §1

givinostat = compound: CCN(CC)Cc1ccc2cc(COC(=O)Nc3ccc(C(=O)NO)cc3)ccc2c1 [givinostat]
Outline: as §1

barasertib = compound: CCN(CCCOc1ccc2c(Nc3cc(CC(=O)Nc4cccc(F)c4)[nH]n3)ncnc2c1)CCOP(=O)(O)O [barasertib]
Outline: as §1

[7] = compound: CC[C@@H]1C(=O)N(C)c2cnc(Nc3ccc(C(=O)NC4CCN(C)CC4)cc3OC)nc2N1C1CCCC1
Outline: as §1

volasertib = compound: CC[C@@H]1C(=O)N(C)c2cnc(Nc3ccc(C(=O)N[C@H]4CC[C@H](N5CCN(CC6CC6)CC5)CC4)cc3OC)nc2N1C(C)C [volasertib]
Outline: as §1

[8] = compound: CC[C@H](C)N1C=C(C2=C(C=C(C=C21)C3=CN=C(C=C3)N4CCNCC4)C(=O)NCC5=C(C=C(NC5=O)C)C)C
Outline: as §1

epoxomicin = compound: CC[C@H](C)[C@@H](C(=O)N[C@@H]([C@@H](C)O)C(=O)N[C@@H](CC(C)C)C(=O)[C@]1(CO1)C)NC(=O)[C@H]([C@@H](C)CC)N(C)C(=O)C [epoxomicin]
Outline: as §1

[9] = compound: CCn1c(C(=O)N(C2CC2)C2CC2)cc2c3c(ncn3C)c(Nc3cc(C)n(C)n3)nc21
Outline: as §1

[10] = compound: CCn1cc(-c2ccnc3[nH]c(-c4cccc(CN(C)C)c4)cc23)c(-c2ccc(NC(=O)N(C)C)cc2)n1
Outline: as §1

[11] = compound: CN(C)CC(=O)Nc1ccc2[nH]c(=O)c3ccccc3c2c1
Outline: as §1

rosiglitazone = compound: CN(CCOC1=CC=C(C=C1)C[C@H]2C(=O)NC(=O)S2)C3=CC=CC=N3 (racemic) [rosiglitazone]
Outline: as §1

[12] = compound: CN1C2=C(C3=C1C(=O)N(N=C3)CC4=CC(=CC=C4)N)SC(=C2)S(=O)C
Outline: as §1

[13] = compound: CN1CCC(CNc2ccc3ncc(-c4cccc(OC(F)(F)F)c4)n3n2)CC1
Outline: as §1

Chain of UniProt Q96QU8 (Q96QU8 whole entry, looked up): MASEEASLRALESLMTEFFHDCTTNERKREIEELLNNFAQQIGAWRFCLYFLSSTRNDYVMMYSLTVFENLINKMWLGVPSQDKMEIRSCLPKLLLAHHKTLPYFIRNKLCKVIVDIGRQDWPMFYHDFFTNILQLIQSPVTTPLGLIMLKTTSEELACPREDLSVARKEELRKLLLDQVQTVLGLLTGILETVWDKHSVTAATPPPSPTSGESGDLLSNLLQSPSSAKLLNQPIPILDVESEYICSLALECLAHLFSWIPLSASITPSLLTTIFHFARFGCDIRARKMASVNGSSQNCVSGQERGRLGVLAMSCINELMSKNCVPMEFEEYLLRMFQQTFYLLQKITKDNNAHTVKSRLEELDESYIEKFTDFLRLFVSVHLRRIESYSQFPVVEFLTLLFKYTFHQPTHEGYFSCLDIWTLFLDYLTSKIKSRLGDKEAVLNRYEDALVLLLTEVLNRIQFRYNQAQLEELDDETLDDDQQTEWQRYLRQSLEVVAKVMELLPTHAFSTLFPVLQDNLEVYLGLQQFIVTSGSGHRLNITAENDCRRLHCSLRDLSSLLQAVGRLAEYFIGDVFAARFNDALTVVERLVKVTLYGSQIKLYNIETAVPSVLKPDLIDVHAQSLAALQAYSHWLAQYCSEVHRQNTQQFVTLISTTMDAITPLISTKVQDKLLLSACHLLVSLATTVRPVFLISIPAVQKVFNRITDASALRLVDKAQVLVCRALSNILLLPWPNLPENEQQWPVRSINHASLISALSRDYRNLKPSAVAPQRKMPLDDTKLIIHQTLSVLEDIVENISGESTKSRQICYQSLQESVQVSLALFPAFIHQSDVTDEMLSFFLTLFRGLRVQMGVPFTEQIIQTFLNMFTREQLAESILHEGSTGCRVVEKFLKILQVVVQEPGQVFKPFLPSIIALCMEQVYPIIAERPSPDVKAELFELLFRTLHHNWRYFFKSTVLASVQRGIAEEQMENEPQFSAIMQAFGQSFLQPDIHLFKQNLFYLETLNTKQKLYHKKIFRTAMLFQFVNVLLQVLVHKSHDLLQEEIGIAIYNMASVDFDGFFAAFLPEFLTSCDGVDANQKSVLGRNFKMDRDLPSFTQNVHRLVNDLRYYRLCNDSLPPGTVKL
Chain of UniProt Q92973 (Q92973 whole entry, looked up): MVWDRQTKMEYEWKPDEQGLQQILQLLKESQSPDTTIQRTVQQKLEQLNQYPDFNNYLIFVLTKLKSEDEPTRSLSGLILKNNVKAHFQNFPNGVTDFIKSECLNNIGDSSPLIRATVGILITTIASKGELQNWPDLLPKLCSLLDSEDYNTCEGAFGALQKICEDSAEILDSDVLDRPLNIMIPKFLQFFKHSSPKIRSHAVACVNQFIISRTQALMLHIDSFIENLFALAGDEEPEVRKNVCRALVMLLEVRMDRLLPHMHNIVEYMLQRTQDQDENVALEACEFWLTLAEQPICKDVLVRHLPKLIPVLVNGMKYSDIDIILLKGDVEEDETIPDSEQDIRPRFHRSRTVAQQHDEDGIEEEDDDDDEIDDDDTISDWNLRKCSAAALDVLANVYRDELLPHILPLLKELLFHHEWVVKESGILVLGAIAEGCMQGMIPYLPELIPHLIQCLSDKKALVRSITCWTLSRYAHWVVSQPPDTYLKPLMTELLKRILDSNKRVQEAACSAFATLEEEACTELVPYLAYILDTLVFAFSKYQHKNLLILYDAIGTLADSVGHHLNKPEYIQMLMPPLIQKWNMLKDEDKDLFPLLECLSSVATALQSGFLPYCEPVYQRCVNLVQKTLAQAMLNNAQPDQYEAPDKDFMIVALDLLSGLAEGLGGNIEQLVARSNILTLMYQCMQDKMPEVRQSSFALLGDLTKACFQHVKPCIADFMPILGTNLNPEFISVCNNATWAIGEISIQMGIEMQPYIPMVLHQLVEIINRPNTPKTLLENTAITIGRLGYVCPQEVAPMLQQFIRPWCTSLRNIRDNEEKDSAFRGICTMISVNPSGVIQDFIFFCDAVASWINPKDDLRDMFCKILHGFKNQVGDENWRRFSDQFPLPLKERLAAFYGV
Chain of WASHC2C, A0A096LPC5 (A0A096LPC5 whole entry, looked up): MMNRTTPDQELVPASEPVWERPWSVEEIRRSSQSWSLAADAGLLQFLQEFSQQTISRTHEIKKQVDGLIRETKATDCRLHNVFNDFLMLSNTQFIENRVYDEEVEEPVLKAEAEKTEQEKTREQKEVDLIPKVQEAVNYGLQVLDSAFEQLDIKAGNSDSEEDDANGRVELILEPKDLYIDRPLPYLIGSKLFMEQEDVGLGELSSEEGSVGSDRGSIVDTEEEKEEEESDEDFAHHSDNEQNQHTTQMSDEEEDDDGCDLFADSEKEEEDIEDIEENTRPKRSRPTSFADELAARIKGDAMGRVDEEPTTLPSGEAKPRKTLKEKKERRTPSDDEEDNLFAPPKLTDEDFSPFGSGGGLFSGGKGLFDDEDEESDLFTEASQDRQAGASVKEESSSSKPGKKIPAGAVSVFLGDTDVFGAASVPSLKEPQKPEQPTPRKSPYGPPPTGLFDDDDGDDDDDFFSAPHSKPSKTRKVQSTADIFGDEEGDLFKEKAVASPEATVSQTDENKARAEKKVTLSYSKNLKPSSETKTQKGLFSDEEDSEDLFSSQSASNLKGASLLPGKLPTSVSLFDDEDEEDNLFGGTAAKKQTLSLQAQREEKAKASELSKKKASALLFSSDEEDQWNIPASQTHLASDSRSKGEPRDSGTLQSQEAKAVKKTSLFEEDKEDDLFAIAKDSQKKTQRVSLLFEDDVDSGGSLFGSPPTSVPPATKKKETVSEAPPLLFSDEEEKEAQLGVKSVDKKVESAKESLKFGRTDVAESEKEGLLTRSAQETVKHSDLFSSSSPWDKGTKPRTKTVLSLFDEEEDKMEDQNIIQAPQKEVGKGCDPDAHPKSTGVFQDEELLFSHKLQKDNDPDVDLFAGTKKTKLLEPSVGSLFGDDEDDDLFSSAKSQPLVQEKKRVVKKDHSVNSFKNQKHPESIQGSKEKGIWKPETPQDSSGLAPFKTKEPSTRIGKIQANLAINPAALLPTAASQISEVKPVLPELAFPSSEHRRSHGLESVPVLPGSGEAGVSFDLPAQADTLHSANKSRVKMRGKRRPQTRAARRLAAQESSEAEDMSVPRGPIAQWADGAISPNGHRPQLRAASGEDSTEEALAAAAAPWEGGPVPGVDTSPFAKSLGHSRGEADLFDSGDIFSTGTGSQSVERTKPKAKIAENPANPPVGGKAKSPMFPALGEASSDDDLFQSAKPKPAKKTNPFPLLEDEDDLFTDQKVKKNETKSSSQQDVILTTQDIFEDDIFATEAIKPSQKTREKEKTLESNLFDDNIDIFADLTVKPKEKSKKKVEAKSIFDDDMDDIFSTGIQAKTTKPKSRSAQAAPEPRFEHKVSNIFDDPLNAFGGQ
Chain of UniProt Q9H3M7 (Q9H3M7 whole entry, looked up): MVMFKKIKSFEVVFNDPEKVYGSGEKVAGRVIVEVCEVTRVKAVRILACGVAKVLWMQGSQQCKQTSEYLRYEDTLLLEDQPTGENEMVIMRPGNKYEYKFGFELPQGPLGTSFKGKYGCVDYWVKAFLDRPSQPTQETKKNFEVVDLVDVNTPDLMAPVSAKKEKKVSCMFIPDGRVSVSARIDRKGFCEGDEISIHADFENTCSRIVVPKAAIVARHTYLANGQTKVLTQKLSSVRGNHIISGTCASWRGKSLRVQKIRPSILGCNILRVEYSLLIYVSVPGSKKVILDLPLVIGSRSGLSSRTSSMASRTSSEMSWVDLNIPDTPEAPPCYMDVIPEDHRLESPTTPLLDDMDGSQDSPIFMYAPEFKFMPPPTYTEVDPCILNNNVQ
Chain of UniProt O75674 (O75674 whole entry, looked up): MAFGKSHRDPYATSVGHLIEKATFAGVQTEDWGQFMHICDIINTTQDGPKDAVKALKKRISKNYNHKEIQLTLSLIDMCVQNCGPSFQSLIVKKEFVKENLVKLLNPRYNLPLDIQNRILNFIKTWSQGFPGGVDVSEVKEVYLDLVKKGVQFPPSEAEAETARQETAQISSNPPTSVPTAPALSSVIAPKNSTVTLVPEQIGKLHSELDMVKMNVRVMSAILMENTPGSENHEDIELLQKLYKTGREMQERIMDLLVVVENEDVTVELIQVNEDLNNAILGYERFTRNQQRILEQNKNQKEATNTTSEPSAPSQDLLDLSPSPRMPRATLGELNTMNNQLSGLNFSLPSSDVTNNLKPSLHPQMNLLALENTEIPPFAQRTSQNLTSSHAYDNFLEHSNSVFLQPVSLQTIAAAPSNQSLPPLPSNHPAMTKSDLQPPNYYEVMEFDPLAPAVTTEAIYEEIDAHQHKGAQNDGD
Chain of UniProt Q86SZ2 (Q86SZ2 whole entry, looked up): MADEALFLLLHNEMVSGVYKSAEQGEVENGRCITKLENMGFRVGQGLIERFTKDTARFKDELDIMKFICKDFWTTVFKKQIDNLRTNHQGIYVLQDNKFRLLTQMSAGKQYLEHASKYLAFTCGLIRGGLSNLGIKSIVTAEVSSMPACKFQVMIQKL
Chain of UniProt Q8NCE0 (Q8NCE0 whole entry, looked up): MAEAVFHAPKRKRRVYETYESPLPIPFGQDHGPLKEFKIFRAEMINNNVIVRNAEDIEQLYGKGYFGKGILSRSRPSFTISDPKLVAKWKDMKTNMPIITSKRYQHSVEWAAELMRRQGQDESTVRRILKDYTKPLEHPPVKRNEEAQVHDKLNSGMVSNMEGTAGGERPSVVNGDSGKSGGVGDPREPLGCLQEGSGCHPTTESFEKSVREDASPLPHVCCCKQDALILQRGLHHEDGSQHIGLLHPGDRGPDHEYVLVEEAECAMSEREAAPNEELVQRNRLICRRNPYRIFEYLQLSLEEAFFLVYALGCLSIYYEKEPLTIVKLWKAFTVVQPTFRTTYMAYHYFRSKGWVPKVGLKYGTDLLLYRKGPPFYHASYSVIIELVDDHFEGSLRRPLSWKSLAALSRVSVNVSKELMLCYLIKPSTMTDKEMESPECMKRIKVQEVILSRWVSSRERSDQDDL

Row | Target | log2 fold change [1] | log2 fold change [2] | log2 fold change [3] | log2 fold change [4] | log2 fold change (Nexturastat A) | log2 fold change (vemurafenib) | log2 fold change [5] | log2 fold change [6] | log2 fold change (givinostat) | log2 fold change (barasertib) | log2 fold change [7] | log2 fold change (volasertib) | log2 fold change [8] | log2 fold change (epoxomicin) | log2 fold change [9] | log2 fold change [10] | log2 fold change [11] | log2 fold change (rosiglitazone) | log2 fold change [12] | log2 fold change [13]
1 | UBE4B isoform 4 (UniProt O95155) | 0.007 | -0.012 | 0.001 | 0.014 | -0.017 | 0.024 | 0.045 | -0.008 | 0.008 | 0.042 | -0.046 | -0.229 (active) | 0.024 | 0.023 | 0 | -0.005 | 0.01 | 0.05 | -0.003 | -0.079
2 | TRMT2A (UniProt Q8IZ69) | 0.083 | -0.02 | -0.009 | 0.005 | 0.013 | 0.022 | -0.032 | 0.085 | -0.123 | -0.003 | 0.01 | 0.016 | 0.044 | -0.083 | 0.086 | -0.003 | 0.034 | -0.001 | 0.1 | -0.198
3 | USP3 (UniProt Q9Y6I4) | 0.026 | -0.016 | 0.085 | 0.069 | 0.01 | 0.112 | 0.192 | -0.069 | -0.022 | 0.067 | -0.173 | -0.325 | 0.04 | -0.083 | -0.051 | -0.037 | 0.063 | 0.094 | -0.077 | -0.379 (active)
4 | TSFM (UniProt P43897) | 0.253 | -0.167 | 0.021 | 0.11 | -0.057 | 0.08 | 0.034 | 0.181 | 0.041 | 0.075 | -0.003 | -0.092 | 0.046 | 0.212 | -0.062 | 0.074 | 0.081 | 0.069 | -0.041 | -0.056
5 | TMEM70 (UniProt Q9BUB7) | 0.006 | 0.051 | 0.051 | 0.005 | -0.012 | -0.011 | 0.029 | -0.053 | -0.164 | 0.047 | 0.005 | 0.064 | -0.017 | 0.001 | 0.257 (active) | -0.055 | 0.001 | 0.021 | -0.048 | -0.288 (active)
6 | TPM2 (UniProt P07951) | 0.048 | -0.019 | -0.047 | 0.212 | -0.138 | 0.03 | 0.001 | 0.405 | -0.011 | 0.04 | -0.07 | 0.173 | 0.069 | 0.287 | 0.023 | -0.04 | -0.057 | -0.024 | -0.023 | 0.118
7 | TOM1L1 (UniProt O75674) | -0.101 | 0.005 | 0.057 | 0.019 | -0.038 | 0.102 | 0.015 | -0.07 | 0.024 | 0.03 | 0.072 | -0.052 | 0.027 | 0.013 | -0.023 | -0.004 | 0.043 | 0.062 | -0.053 | 0.385 (active)
8 | USP48 isoform 8 (UniProt Q86UV5) | 0.128 | -0.094 | -0.054 | 0.119 | -0.006 | 0.162 | 0.142 | 0.103 | 0.144 | 0.14 | -0.55 (active) | -0.84 (active) | 0.144 | -0.058 | -0.03 | -0.047 | 0.195 | 0.064 | -0.013 | -0.459
9 | TXNIP (UniProt Q9H3M7) | -0.04 | 0.003 | -0.115 | 0.034 | 0.177 | -0.005 | -0.079 | 0.001 | -0.06 | 0.033 | 0.112 | 0.021 | 0.053 | 0.054 | 0.212 | -0.066 | -0.026 | 0.036 | -0.07 | -0.793 (active)
10 | WASHC2C, A0A096LPC5 | -0.059 | 0.062 | -0.107 | -0.041 | 0 | 0.039 | -0.206 | -0.101 | -0.012 | -0.037 | 0.034 | -0.111 | -0.03 | -0.016 | 0.063 | -0.132 | 0.012 | 0.067 | 0.142 | -0.507 (active)
11 | TTC38 (UniProt Q5R3I4) | -0.039 | 0.405 | 0.127 | 0.019 | 1.05 (active) | 0.031 | 0.012 | 0.141 | 0.938 (active) | 0.023 | 0.076 | 0.253 | 0.041 | 0.012 | -0.017 | -0.05 | 0.136 | -0.015 | -0.049 | -0.039
12 | TRAPPC6B (UniProt Q86SZ2) | 0.022 | -0.01 | 0.049 | 0.07 | -0.097 | 0.009 | 0.02 | -0.063 | -0.02 | 0.008 | -0.015 | -0.002 | -0.011 | 0.146 | 0.009 | -0.05 | -0.01 | -0.008 | -0.026 | -0.08
13 | TNPO1 (UniProt Q92973) | 0.041 | 0 | 0.037 | 0 | -0.017 | 0.015 | 0.064 | -0.009 | 0.015 | -0.005 | -0.182 | -0.379 (active) | 0.046 | -0.016 | 0.021 | -0.025 | 0.018 | 0.012 | -0.019 | -0.055
14 | TSEN2 (UniProt Q8NCE0) | 0.306 (active) | 0.015 | 0.014 | -0.02 | -0.013 | 0.058 | 0.063 | 0.097 | 0.012 | 0.073 | -0.019 | -0.146 | 0.053 | 0.078 | -0.021 | -0.082 | 0.086 | 0.077 | -0.04 | 0.034
15 | UBE2J1 (UniProt Q9Y385) | -0.133 | -0.016 | 0.107 | 0.04 | -0.077 | -0.087 | -0.071 | -0.262 | 0.098 | -0.047 | -0.073 | -0.165 | 0.07 | 0.248 | -0.024 | 0.014 | 0.01 | 0.003 | -0.083 | -0.006
16 | XPO6 (UniProt Q96QU8) | 0.008 | -0.221 | 0.041 | -0.369 | 0.767 (active) | 0.082 | 0.13 | 0.028 | 0.068 | -0.003 | -0.054 | -0.536 (active) | -0.017 | -0.249 | -0.011 | 0.174 | 0.065 | 0 | 0.018 | -0.134
